Screens from PubChem BioAssay.
FMDV inh: High Throughput Screening for Foot and Mouth Disease Virus Antivirals; FMDV antiviral cell-based qHTS; Potency, µM (highest dose often 57.9 µM), usual class: inhibitors; 1.2% of 410,000 active; calls by dose curve; tested in HEK293T cells; further: read-out not given here; nearly all actives have a fitted effect of over 45% in size
Marburg entry inh: qHTS for inhibitors of binding or entry into cells for Marburg Virus; Potency, µM (series often up to 37.8 µM), actives largely listed as inhibitors; 1.8% of 300,000 active; Marburg virus pseudotyped entry inhibition, cell reporter; calls by dose curve; tested in HEK293 cells
LASV entry inh: qHTS for Inhibitors of binding or entry into cells for Lassa Virus; 1.2% of 300,000 active; Potency, µM (doses to about 37.9 µM), most hits filed as inhibitors; AID 540256, 2011; Lassa virus pseudotype entry inhibition, cell reporter; calls by dose curve; tested in HEK293 cells; further: nearly all actives have a fitted effect of over 50% in size
HCMV inh: qHTS Assay for inhibitors of the human cytomegalovirus (HCMV). HFF cells, HCMV-luciferase reporter, 72 h; hits give low values. AID 1259415, 2018. activity change, negative = inhibition, % at 57.5 µM. 4.5% of 410,000 active; in the data active means activity change below about -60%; inconclusive means no clear call, values can overlap the other calls; inactive means above about -39%
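Human foreskin fibroblasts infected with luciferase-reporter HCMV at MOI 1 PFU/cell, compounds at two doses. Luciferase measured 72 h post infection; normalized to buffer-only basal and Salinomycin (10uM) controls.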
HCV inh: qHTS Assay for Inhibitors of Hepatitis C Virus (HCV); Huh7.5.1 HCVcc-Cre infection, luciferase reporter, 44 h; 3.4% of 340,000 active; AID 651820, 2012; Potency, µM (titrated, usually from 41.8 µM), most hits filed as inhibitors; active means well fitted inhibition curve with a large enough effect; inconclusive means small, poorly fitted or top-dose-only effect, or another doubt; inactive means no such curve, though single readings can be large or run the other way
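Reporter virus HCVcc-Cre (~0.5 moi) infects cells exposed to compound; seeding density 1,000 cells/well with 4 h settling beforehand. Luminescence, 15 sec read, taken 44 h post-infection following a 15 min RT substrate incubation.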
Each line names hits and unclear results; the compound was inactive in the other large screens; ! = not confirmed by another sample. Only some compounds are listed: those with a hit (about 7.9% of all), similar ones and a draw of the others.

CC(NC(=O)c1ccccc1Cl)C(=O)OCc1cn2cc(Cl)ccc2n1 (stereo unspecified)	none (no result: Marburg entry inh, LASV entry inh)
COc1ccccc1N(C(=O)CCl)c1cn(C(C)=O)c2ccccc12	FMDV inh 17.8µM, HCMV inh -96.6, HCV inh inconclusive (no result: Marburg entry inh, LASV entry inh)
CCCn1c(N2CCN(Cc3ccc(Cl)cc3)CC2)nc2ccccc21	HCV inh 12.6µM (no result: Marburg entry inh, LASV entry inh)
O=C(OCc1ccccc1F)c1cc([N+](=O)[O-])ccc1N1CCOCC1	Marburg entry inh inconclusive, HCV inh 10µM
Cc1ccc(NC(=O)N2CCc3ccccc32)cc1	Marburg entry inh inconclusive, LASV entry inh inconclusive, HCV inh inconclusive
Nc1cc(OC(=O)c2ccco2)nn1S(=O)(=O)c1ccc(F)cc1	none
Cc1ccc(C2=NCC(C)n3c2c2ccccc2[n+]3[O-])cc1 (stereo unspecified)	none (no result: FMDV inh, Marburg entry inh, LASV entry inh, HCV inh)
CCC(c1nnnn1-c1ccc2c(c1)OCCO2)N1CCN(c2ccccn2)CC1 (stereo unspecified)	none (no result: Marburg entry inh, LASV entry inh, HCV inh)
Cc1nn(-c2cc(C(F)(F)F)ccc2Cl)c2nc(C(F)(F)F)[nH]c(=O)c12	none
CC(C)Oc1cccc(C(=O)Nc2ccc(N3CCN(C)CC3)cc2)c1	none (no result: Marburg entry inh, LASV entry inh)
CCOC(=O)N1CCN(C(=O)CN(c2cc(Cl)ccc2OC)S(=O)(=O)c2ccccc2)CC1	LASV entry inh inconclusive, HCMV inh -92
Cc1cc2nc(N3CCC(NC(C)c4nc(-c5ccccn5)no4)CC3)nc(C)c2cc1C (stereo unspecified)	none (no result: Marburg entry inh, LASV entry inh, HCMV inh, HCV inh)
CCOC(=O)[C@]12Cc3cc(C)ccc3[C@H]1N(Cc1ccccc1)C(=O)c1ccccc12	FMDV inh inconclusive (no result: Marburg entry inh, LASV entry inh)
Cc1ccc(OC(C)C(=O)Nc2ccc(C)c(S(=O)(=O)Nc3ccc(C)cc3C)c2)cc1 (stereo unspecified)	Marburg entry inh inconclusive, LASV entry inh 16.4µM, HCV inh inconclusive
COC1=C(C2C(OC)CCC3CCCCC32)C2=C(CCCC2)CC1 (stereo unspecified)	none (no result: FMDV inh, LASV entry inh, HCMV inh, HCV inh)
CCCCN=CN1c2cc(OC)ccc2-n2cccc2C1c1ccccc1 (stereo unspecified)	none (no result: FMDV inh, Marburg entry inh, LASV entry inh, HCV inh)
COc1ccc(NC(=O)CSc2ccccc2)cn1	Marburg entry inh inconclusive, LASV entry inh inconclusive, HCMV inh -103
COc1ccc(C(=O)Nc2nc3ccccc3s2)cc1	HCV inh inconclusive (no result: Marburg entry inh, LASV entry inh)
NC(=O)c1ccc2[nH]ccc2c1	LASV entry inh inconclusive (no result: FMDV inh, HCMV inh, HCV inh)
O=C(Nc1ccccc1Cl)NC1(C(=O)NCCCN2CCOCC2)CCCCC1	HCMV inh -62
Cc1cc2c(cc1C)-c1c(ssc1=Nc1ccc(S(N)(=O)=O)cc1)C(C)(C)N2	HCV inh 12.6µM (no result: Marburg entry inh, LASV entry inh)
Cc1nn(-c2cccc(Cl)c2)c2nc(C(F)(F)F)[nH]c(=O)c12	FMDV inh inconclusive, Marburg entry inh 10µM
Cc1c(C(=O)N2CCCCC2)c(S(=O)(=O)N2CCN(c3ccccc3F)CC2)c(C)n1C	HCMV inh inconclusive
Cc1ccc(C)c(NC(=S)NC(NC(=O)OCc2ccccc2)C(Cl)(Cl)Cl)c1 (stereo unspecified)	Marburg entry inh inconclusive, HCV inh inconclusive
O=C(COC(=O)c1ccc(S(=O)(=O)NCc2ccco2)cc1)Nc1ccccc1OC(F)F	HCV inh 11µM!
CCC(SC1=NCCS1)C(=O)Nc1nnc(-c2ccccc2OC)s1 (stereo unspecified)	HCMV inh -97 (no result: Marburg entry inh, LASV entry inh)
COc1ccc(C(CNC(=O)CNC(=O)c2cccc(F)c2)N2CCOCC2)cc1 (stereo unspecified)	none (no result: Marburg entry inh, LASV entry inh, HCV inh)
Cc1cc2cc3c(cc2nc1SCC(=O)O)OCCO3	none
COc1ccccc1-c1csc2ncnc(Sc3nnnn3C)c12	FMDV inh inconclusive, HCMV inh -74 (no result: Marburg entry inh, LASV entry inh, HCV inh)
CCCCOc1ccc(CNC(=O)c2cccc(NC(=O)N3CCSc4ncccc43)c2)cc1	FMDV inh 22µM (no result: Marburg entry inh, HCV inh)
COc1ccc(Cc2c(C)nn(-c3nc(C)c(C(=O)Nc4ccc(C)cc4C)s3)c2C)cc1	none (no result: HCV inh)
COc1cccc(-c2nc3cc4c(cc3cc2CN(C(=O)c2cccs2)C2CC2)CCC4)c1OC	FMDV inh 31.6µM (no result: Marburg entry inh, LASV entry inh, HCMV inh, HCV inh)
COc1ccc(C)cc1S(=O)(=O)N(CC(=O)N1CCOCC1)Cc1ccccc1	none (no result: FMDV inh)
COc1ccc2c(c1)[C@@]13CCCC[C@H]1[C@@H](C2)NCC3	Marburg entry inh 18µM, LASV entry inh inconclusive (no result: FMDV inh, HCMV inh, HCV inh)
Cc1ccccc1N1C(=O)C[C@@H](Sc2nnc(-c3ccccc3)o2)C1=O	none (no result: FMDV inh, LASV entry inh, HCMV inh, HCV inh)
COc1cc(/C=C/C(=O)c2ccc(Cl)s2)cc(OC)c1O	FMDV inh 12.6µM, Marburg entry inh inconclusive, LASV entry inh inconclusive, HCV inh 12.6µM (no result: HCMV inh)
CN(C)c1ccc2c(c1)OC(N)=C(C#N)C2c1cccc(F)c1 (stereo unspecified)	FMDV inh inconclusive, Marburg entry inh 2.06µM, LASV entry inh inconclusive, HCV inh inconclusive (no result: HCMV inh)
COc1ccc(C2=NN(C(=O)c3ccc(Cl)c([N+](=O)[O-])c3)C(c3ccccc3)C2)cc1 (stereo unspecified)	Marburg entry inh inconclusive, LASV entry inh inconclusive, HCV inh inconclusive
COc1ccc(C)cc1N(CC(=O)NCCSCc1ccco1)S(=O)(=O)c1ccc(C)cc1	Marburg entry inh inconclusive, LASV entry inh inconclusive, HCV inh inconclusive
COc1cccc2[nH]c3c(N4CCCCC4)ncnc3c12	none
CCc1nc2ccc(C(=O)NCCCN3CCCC3=O)cn2c1N(C)CCC(C)C	none (no result: Marburg entry inh, LASV entry inh, HCV inh)
Cc1oc(-c2ccccc2NC(=O)c2ccccc2)nc1CNC(=O)C1CC(=O)OC12CCCCC2 (stereo unspecified)	none (no result: Marburg entry inh, LASV entry inh, HCMV inh, HCV inh)
COc1cccc(-c2cc(C(F)(F)F)n3nc(C(=O)N4CCCCC4c4cccnc4)cc3n2)c1 (stereo unspecified)	FMDV inh inconclusive, Marburg entry inh inconclusive, HCMV inh -68, HCV inh 5.6µM (no result: LASV entry inh)
COc1cccc(-n2cc(C(=O)NCCc3ccc(C)cc3)c3ccccc3c2=O)c1	HCMV inh -61 (no result: Marburg entry inh, HCV inh)
COc1ccc(CNC(=O)C(C)n2ccc3cc(S(=O)(=O)N4CCCCCC4)ccc32)cc1 (stereo unspecified)	HCV inh 6.3µM (no result: Marburg entry inh, LASV entry inh)
O=C(COc1ccc2ccc(=O)oc2c1)NCCc1c[nH]c2ccc(F)cc12	FMDV inh inconclusive (no result: Marburg entry inh, LASV entry inh)
COc1cccc(N2CCN(C(=O)Cn3cnc4onc(-c5ccc(F)cc5)c4c3=O)CC2)c1	none (no result: Marburg entry inh, HCV inh)
COc1ccccc1CNCCSc1nnnn1C	none (no result: HCV inh)
Cc1cccc(C)c1NC(=O)NC1(C(=O)NCCN2CCOCC2)CCCCC1	none
CCCCN(C(=O)c1ccc(-n2nc(C)cc2C)cc1)c1c(N)n(CCC)c(=O)[nH]c1=O	none
C(=C\c1nc(N2CCCCCC2)c2ccccc2n1)/c1ccccc1	FMDV inh 40µM, Marburg entry inh 11µM, HCMV inh inconclusive, HCV inh inconclusive
